The nature of assay [1]: small molecules captured by biotinylated probe aFSTL3 – biochemical, small-molecule microarray, fluorescence 635/667, stem cell growth factor project, primary screen (AID 1064).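 Further: measures binding of the biotinylated anti-FSTL3 antibody to printed compounds.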 As to conditions: higher = more signal.
Assay [2] can be described thus: binders from COS7 lysate, DM2A8 probe, primary screen, torsin A project, cell lysate, small-molecule microarray, fluorescence 635/667 (AID 1065). As to conditions: higher = more signal, COS7 lysate expressing mutant human TOR1A.
The nature of assay [3]: small molecules captured by biotinylated probe aFGF2 – biochemical, small-molecule microarray, fluorescence 635/667, stem cell growth factor project, primary screen (AID 1067).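 Further: measures binding of biotinylated aFGF2 protein to printed compounds on slides; z-score merges feature fluorescence and signal-to-noise across triplicate slides.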 Conditions: higher = more signal.
The nature of assay [4]: small molecules captured by biotinylated probe aFGF10 – biochemical, small-molecule microarray, fluorescence 635/667, stem cell growth factor project, primary screen (AID 1071).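 Further: score merges 667 nm spot intensity and signal to noise from triplicate slides.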 Conditions: higher = more signal.
Assay [5] concerns the target Neurogenic locus notch homolog protein 2 (Homo sapiens) (UniProt Q04721). In words: small molecules binding Notch2 protein – biochemical, small-molecule microarray, 635 nm fluorescence, stem cell growth factors, primary screen (AID 1073). As to conditions: higher = more signal.
Assay [6] deals with Pro-neuregulin-1, membrane-bound isoform (Homo sapiens) (UniProt Q02297). The assay is described as follows: small molecules binding neuregulin-1 protein – biochemical, small-molecule microarray, fluorescence 635/667, psychiatric disease protein project, primary screen (AID 1075).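 Further: score combines 667 nm spot fluorescence with signal to noise.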 Conditions: NRG1 binding, 635 nm fluorescence, higher = more signal.
Pro-neuregulin-1, membrane-bound isoform (Homo sapiens), sequence (Q02297 whole entry, looked up, the tested form may be a part, canonical isoform): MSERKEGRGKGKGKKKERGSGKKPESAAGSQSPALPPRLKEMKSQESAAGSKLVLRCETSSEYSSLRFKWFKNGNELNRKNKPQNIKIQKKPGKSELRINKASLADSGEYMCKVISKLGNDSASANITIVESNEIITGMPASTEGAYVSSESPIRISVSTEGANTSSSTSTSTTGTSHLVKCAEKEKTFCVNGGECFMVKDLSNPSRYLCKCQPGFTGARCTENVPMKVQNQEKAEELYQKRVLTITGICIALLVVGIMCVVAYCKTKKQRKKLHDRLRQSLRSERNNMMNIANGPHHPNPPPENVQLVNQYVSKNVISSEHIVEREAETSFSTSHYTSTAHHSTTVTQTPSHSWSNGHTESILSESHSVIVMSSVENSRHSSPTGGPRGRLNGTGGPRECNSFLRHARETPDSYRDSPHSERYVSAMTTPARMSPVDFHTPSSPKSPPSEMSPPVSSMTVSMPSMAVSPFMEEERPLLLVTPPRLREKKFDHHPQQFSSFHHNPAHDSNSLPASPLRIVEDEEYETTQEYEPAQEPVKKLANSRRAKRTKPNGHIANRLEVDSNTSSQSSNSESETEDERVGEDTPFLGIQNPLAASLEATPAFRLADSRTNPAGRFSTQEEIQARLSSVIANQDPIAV
In assay [7] the test system is Neuregulin-1 EGF-like domain. The assay is described as follows: small molecules binding NRG1 EGF domain – biochemical, small-molecule microarray, 635 nm fluorescence, primary screen (AID 1081).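 Further: binding of the protein to compounds printed on small-molecule microarray slides.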 As to conditions: higher = more signal.
Assay [8] can be described thus: FRG1 expression reporter modulators in myotubes – cell-based, C2C12 myotubes, firefly/Renilla luciferase, luminescence, FRG1 inhibition for FSHD, primary screen (AID 1084). As to conditions: FRG1 promoter luciferase, higher = more signal, called active from +8 up or from −8 down.
A short description of assay [9]: small molecules captured by biotinylated probe aFST – biochemical, small-molecule microarray, fluorescence 635/667, stem cell growth factor project, primary screen (AID 1086).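 Further: score merges 667 nm fluorescence with signal-to-noise of each printed compound spot.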 As to conditions: higher = more signal.
Assay [10] can be described thus: binders of probe aHhip on microarray, primary screen, stem cell growth factor project, biochemical, small-molecule microarray, fluorescence 635/667 (AID 1087).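 Further: score merges spot fluorescence at 667nm with spot signal to noise ratio.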 As to conditions: higher = more signal.
The test system of assay [11] is PRMT1 (protein arginine N-methyltransferase 1). In words: small molecules binding arginine methyltransferase PRMT1 – biochemical, small-molecule microarray, 635 nm fluorescence, primary screen (AID 1088).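 Further: binding of Prmt1 protein to compounds spotted on small-molecule microarray slides.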 Conditions: higher = more signal.
Assay [12] in a line: growth effects on S. cerevisiae YJM789 – YJM789 clinical isolate, OD600, 24 h, basal, primary screen (AID 1089).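 Further: growth of clinical yeast isolate S. cerevisiae YJM 789 seeded 1000 cells per well; test concentration not given here.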 As to conditions: higher = more signal, called active from +8 up or from −8 down.
A short description of assay [13]: S. pombe growth modifiers, basal conditions – strain 972, OD600, 24 h, no modulator, primary screen (AID 1090).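 Further: basal condition with compound alone and no growth modifier present; test concentration not given here.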 Conditions: S. pombe 972 growth, higher = more signal, called active from +8 up or from −8 down.
The nature of assay [14]: budding yeast growth modifiers under rapamycin – strain BY4716, OD600, 96 h, primary screen (AID 1091). Further: test concentration not given here. As to conditions: S. cerevisiae BY4716 + rapamycin, higher = more signal, called active from +8 up or from −8 down.
In assay [15] the target is Torsin-1A-interacting protein 2 (Homo sapiens) (UniProt Q8NFQ8). The assay is described as follows: small molecules binding lysate-expressed LULL1 – cell lysate, human LULL1 lysate, 635/667 nm fluorescence, primary screen (AID 1092).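 Further: probe is lysate of COS7 cells overexpressing human LULL1; score merges per-feature 667 nm fluorescence with signal-to-noise.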 Conditions: small-molecule microarray, hLULL1 lysate binding, 635 nm fluorescence; higher = more signal.
Torsin-1A-interacting protein 2 (Homo sapiens), sequence (Q8NFQ8 whole entry, looked up): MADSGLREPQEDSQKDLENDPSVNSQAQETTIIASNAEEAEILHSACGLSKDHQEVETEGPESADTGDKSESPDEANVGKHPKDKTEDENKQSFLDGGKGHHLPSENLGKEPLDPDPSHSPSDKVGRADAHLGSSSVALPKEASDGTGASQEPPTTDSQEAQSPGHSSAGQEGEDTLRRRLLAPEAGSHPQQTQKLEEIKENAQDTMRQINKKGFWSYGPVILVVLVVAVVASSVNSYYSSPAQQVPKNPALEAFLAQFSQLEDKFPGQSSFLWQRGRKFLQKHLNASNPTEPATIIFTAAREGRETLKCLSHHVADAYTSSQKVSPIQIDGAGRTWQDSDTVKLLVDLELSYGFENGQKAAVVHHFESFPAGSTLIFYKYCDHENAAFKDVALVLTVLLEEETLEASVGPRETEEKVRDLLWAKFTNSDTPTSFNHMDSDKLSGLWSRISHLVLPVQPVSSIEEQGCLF
Assay [16] in a line: optical density change of DRC41 E. coli – strain DRC41, OD650, 24 h, E. coli filamentation project, primary screen (AID 1093).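 Further: MC1000 strain lacking acrAB efflux and sulA so SOS filamentation is blocked; test concentration not given here.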 As to conditions: E. coli DRC41 growth, higher = more signal, called active from +8 up or from −8 down.
Assay [17] in a line: probe aLefty2 binding to arrayed compounds – biochemical, biotinylated probe, 635/667 nm fluorescence, primary screen (AID 1094).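 Further: score merges spot fluorescence near 667 nm with spot signal-to-noise ratio.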 Conditions: small-molecule microarray, higher = more signal.
The test system of assay [18] is Noggin (protein binding on small-molecule microarray). In words: small molecules binding Noggin protein – biochemical, 635/667 nm fluorescence, primary screen (AID 1095).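 Further: score merges 667 nm feature fluorescence with signal to noise over triplicate slides.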 Conditions: 635 nm fluorescence, higher = more signal.
For assay [19], the target named is Neurogenic locus notch homolog protein 3 (Homo sapiens) (UniProt Q9UM47). In words: small molecules binding NOTCH3 protein – biochemical, 635/667 nm fluorescence, primary screen (AID 1096). As to conditions: small-molecule microarray, 635 nm fluorescence, higher = more signal.
Neurogenic locus notch homolog protein 3 (Homo sapiens), sequence (Q9UM47 whole entry, looked up): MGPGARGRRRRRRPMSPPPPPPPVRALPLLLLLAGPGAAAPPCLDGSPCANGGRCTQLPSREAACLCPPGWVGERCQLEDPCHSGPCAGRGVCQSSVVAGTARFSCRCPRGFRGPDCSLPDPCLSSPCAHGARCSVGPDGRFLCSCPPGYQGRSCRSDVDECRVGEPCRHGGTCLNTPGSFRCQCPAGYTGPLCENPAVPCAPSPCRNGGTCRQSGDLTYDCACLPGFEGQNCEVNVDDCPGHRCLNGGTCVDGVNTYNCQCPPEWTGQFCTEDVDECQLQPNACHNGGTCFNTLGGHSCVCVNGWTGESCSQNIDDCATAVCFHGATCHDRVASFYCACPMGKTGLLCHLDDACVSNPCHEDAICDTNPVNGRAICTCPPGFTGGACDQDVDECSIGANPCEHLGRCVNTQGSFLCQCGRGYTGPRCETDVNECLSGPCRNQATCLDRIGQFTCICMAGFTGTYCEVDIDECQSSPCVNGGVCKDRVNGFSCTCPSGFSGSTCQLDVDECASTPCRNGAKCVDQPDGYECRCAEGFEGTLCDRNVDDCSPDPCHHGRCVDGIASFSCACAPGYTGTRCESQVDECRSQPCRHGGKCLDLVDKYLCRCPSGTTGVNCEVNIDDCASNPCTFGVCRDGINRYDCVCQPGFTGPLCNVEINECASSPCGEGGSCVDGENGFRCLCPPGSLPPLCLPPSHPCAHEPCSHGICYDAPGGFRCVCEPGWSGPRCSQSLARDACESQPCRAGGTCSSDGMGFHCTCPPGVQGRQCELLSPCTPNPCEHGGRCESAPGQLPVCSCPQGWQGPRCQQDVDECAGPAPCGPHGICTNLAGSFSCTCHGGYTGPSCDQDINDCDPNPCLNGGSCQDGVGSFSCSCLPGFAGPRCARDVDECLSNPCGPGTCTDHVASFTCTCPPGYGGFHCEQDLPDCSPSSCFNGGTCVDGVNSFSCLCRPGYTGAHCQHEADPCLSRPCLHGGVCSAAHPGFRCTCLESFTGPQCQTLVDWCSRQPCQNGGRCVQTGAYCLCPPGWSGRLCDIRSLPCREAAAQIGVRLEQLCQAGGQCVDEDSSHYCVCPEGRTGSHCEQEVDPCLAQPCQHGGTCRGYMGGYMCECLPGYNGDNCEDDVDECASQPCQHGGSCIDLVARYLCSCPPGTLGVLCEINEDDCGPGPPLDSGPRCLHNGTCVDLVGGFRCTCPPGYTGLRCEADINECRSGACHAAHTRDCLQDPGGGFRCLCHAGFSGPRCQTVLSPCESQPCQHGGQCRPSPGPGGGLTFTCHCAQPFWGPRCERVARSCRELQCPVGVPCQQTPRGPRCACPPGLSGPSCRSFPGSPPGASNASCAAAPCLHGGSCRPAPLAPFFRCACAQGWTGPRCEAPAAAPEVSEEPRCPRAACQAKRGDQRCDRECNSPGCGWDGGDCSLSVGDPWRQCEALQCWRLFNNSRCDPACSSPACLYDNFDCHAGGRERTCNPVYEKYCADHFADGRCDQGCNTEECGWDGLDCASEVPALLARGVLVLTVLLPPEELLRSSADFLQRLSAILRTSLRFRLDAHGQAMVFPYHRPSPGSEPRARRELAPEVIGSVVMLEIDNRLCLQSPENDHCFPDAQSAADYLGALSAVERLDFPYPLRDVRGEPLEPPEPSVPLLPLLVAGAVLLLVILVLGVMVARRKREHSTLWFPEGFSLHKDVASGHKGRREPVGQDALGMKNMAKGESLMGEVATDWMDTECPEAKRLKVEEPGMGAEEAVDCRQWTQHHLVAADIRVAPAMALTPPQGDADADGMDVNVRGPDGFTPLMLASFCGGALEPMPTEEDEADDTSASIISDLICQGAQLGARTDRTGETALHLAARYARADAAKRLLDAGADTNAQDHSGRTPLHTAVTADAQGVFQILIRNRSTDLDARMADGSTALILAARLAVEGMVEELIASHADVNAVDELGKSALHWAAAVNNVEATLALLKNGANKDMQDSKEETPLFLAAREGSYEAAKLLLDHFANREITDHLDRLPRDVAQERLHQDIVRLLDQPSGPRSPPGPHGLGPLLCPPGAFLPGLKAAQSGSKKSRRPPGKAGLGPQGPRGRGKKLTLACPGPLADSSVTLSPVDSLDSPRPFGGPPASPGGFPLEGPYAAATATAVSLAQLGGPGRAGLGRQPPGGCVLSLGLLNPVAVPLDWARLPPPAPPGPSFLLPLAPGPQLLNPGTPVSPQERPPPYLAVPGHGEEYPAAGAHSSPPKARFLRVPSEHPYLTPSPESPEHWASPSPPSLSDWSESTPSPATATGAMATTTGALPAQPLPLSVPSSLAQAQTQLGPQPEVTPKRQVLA
A short description of assay [20]: probe aEGFR binding to arrayed compounds – biochemical, biotinylated probe, 635/667 nm fluorescence, primary screen (AID 1097).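 Further: probe is a biotinylated anti-EGFR antibody binding compounds printed on slides; score combines fluorescence near 667 nm and signal to noise of each spot.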 Conditions: small-molecule microarray, higher = more signal.

Data on 5 compounds can be found in PubChem BioAssay.

The source made the active and inactive calls.

Turning to `C=CC[C@@]1(C(=O)N2CCOCC2)N=C(c2ccc(OCCCO)cc2)O[C@@H]1c1ccccc1`, the composite z-score is -0.487 in assay [1]; 1.2 in [2]; -0.117 in assay [3]; 0.351 in [4]; 0.369 in assay [5]; 1.12 in assay [6]. Also, the composite z-score is 1.08 in [7]; -0.298 in assay [9]; -0.712 in assay [10]; 0.142 in assay [11]; 2.71 in assay [15]; 0.0634 in [17]. In addition, the results for the composite z-score in [18], in [19] and in [20] were -0.506, -1.35 and -0.0728, respectively. Also, the z-score in assay [8] is -1.36 (inactive); in assay [12], 0.509 (inactive); in assay [13], -1.61 (inactive); in [14], 0.352 (inactive); in [16] it was 1.33 (inactive).
Consider `O=C1c2ccccc2[C@@]2(Cc3ccccc3N(CC(F)(F)F)C2=O)[C@H](c2ccc(CO)cc2)N1C1CCCCC1`, for which the composite z-score in [1] is -0.2; in assay [2], 0.438; in assay [3] it was -0.0199; in assay [4] it was 0.354; in assay [5], 0.455; in assay [6], 0.492. Also, the composite z-score in assay [7] is 1.47; in assay [9], -0.415; in assay [10], -0.0618; in [11], 0.778; in assay [15] it was 1.08; in assay [17], 0.0598. Further, the results for the composite z-score in assay [18], in assay [19] and in [20] were 1.05, 0.601 and 0.0376, respectively. The z-score in [8] is -0.555 (inactive); in [12], 0.315 (inactive); in [13], -0.958 (inactive); in assay [14] it was -1.99 (inactive); in assay [16], 0.825 (inactive).
As to `CCCC=C(CCC)[C@@H](NC(=O)c1ccc(C(F)(F)F)cc1)c1ccccc1`, the composite z-score in assay [1] is -0.0795; in assay [2], 0.333; in assay [3], -0.0483; in [4] it was -0.195; in [5] it was 0.237; in [6] it was -0.256. Further, the composite z-score in [7] was 0.113; in assay [9] it was 0.587; in [10], -0.0296; in [11] it was 0.626; in assay [15] it was 2.03; in assay [17], -0.0038. For the same compound, the composite z-score is -0.0491 in assay [18], 0.417 in assay [19] and -0.0565 in [20]. Moreover, the z-score in assay [8] is 2.78 (inactive); in assay [12], 0.562 (inactive); in assay [13] it was -0.502 (inactive); in assay [14], 1.62 (inactive); in [16], -0.773 (inactive).
For `[N-]=[N+]=NCc1ccccc1C[C@@]1(C(=O)N2CCOCC2)N=C(c2ccc(OCCCO)cc2)O[C@@H]1c1ccccc1N=[N+]=[N-]`, the composite z-score in assay [1] came out at 0.308; in assay [2], 0.968; in assay [3], 0.345; in assay [4] it was 0.819; in [5], 1.59; in [6], 1.13. Further, the composite z-score in assay [7] is 1.26; in assay [9] it was 0.889; in [10], -0.146; in assay [11], 1.56; in assay [15] it was 3.16; in [17] it was 0.557. Further, the figures for the composite z-score in assay [18], in [19] and in [20] were 0.41, 1.08 and 0.318, respectively. For the same compound, the z-score in assay [8] is -2.14 (inactive); in [12], -0.788 (inactive); in assay [13], -0.39 (inactive); in [14] it was 6.02 (inactive); in [16], 0.282 (inactive).
As for `O=C(NCC(O)CO)[C@]1(Cc2ccccc2)N=C(c2ccc(OCCCO)cc2)O[C@@H]1c1ccccc1` (stereo not given in full), the composite z-score in [1] is 1.09; in assay [2], 2.15; in assay [3], -0.104; in assay [4], -0.512; in assay [5], 0.271; in [6], 0.951. The composite z-score came to 0.868 in assay [7]; 0.864 in [9]; 0.189 in [10]; 1.26 in assay [11]; 3.43 in assay [15]; 0.595 in [17]. The composite z-score is -0.574 in [18], -0.0954 in assay [19] and 0.107 in [20]. Also, the z-score in assay [8] was -1.63 (inactive); in [12], -1 (inactive); in [13], -1.56 (inactive); in assay [14] it was -1.81 (inactive); in assay [16], 0.897 (inactive).
